Drawing on PMC7862700, “An all-to-all approach to the identification of sequence-specific readers for epigenetic DNA modifications on cytosine”, this text covers binding signal for 1 sequence.

Holding throughout (assay): DAPPL (digital affinity profiling via proximity ligation, sequencing); 10 mM Tris-HCl pH 7.5, 50 mM NaCl, 1 mM DTT, 4% glycerol, room temperature, 30 min; GST-TFs on glutathione beads, 16-mer random dsDNA library, 0.1% formaldehyde crosslink after washing; high values mean tight binding
Conditions in all cases: protein: recombinant; tags: N-terminal GST; dsDNA, one strand shown

For one assay, the target named is T1, FLI1 (Homo sapiens, UniProt Q01543 1-452).
T1 sequence: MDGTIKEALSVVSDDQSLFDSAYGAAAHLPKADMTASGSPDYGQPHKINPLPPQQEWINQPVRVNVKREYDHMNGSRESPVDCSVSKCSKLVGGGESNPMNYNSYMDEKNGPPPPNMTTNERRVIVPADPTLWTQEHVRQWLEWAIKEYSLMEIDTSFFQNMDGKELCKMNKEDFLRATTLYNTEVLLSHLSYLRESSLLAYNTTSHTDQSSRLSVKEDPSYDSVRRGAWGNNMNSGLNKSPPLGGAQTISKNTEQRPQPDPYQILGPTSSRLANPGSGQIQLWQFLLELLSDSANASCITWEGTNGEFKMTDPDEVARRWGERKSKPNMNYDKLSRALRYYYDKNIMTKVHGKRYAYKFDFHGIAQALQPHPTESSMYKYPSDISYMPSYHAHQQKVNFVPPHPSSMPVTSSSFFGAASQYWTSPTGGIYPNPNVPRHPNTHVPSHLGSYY
In a few lines: (§1)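 Pools of DNA-barcoded human transcription factors, expressed in yeast as GST fusions on glutathione beads and combined with a tag-only sample, were incubated with 200 nmole of a 16-mer random double-stranded DNA library. Incubation took 30 min at room temperature in Tris/NaCl/DTT/glycerol buffer and was followed by washing, 0.1% formaldehyde crosslinking, proximity ligation (BsaI/T4 ligase, 1 h, 37 °C), PCR amplification and sequencing on an Illumina NextSeq500. Binding signal is the ratio of a hexamer's read frequency for a factor to its frequency for the tag-only sample.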

Another assay concerns the target T2, ELK1 (Homo sapiens, UniProt P19419 1-428).
T2 sequence: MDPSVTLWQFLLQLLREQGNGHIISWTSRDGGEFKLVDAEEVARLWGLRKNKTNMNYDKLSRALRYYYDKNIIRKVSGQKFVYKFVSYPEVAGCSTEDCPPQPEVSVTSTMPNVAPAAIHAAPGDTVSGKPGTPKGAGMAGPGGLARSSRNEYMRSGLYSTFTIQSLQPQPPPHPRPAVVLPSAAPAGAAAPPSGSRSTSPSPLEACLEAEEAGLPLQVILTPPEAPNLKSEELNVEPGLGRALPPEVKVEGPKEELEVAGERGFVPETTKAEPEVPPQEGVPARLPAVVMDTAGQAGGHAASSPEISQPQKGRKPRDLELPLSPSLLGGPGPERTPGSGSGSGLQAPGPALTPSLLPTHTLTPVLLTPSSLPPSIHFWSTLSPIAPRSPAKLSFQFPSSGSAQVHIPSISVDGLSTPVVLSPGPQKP
In a few lines:
as §1

The target of the next assay is T3, GABPA (Homo sapiens, UniProt Q06546 1-454).
T3 sequence: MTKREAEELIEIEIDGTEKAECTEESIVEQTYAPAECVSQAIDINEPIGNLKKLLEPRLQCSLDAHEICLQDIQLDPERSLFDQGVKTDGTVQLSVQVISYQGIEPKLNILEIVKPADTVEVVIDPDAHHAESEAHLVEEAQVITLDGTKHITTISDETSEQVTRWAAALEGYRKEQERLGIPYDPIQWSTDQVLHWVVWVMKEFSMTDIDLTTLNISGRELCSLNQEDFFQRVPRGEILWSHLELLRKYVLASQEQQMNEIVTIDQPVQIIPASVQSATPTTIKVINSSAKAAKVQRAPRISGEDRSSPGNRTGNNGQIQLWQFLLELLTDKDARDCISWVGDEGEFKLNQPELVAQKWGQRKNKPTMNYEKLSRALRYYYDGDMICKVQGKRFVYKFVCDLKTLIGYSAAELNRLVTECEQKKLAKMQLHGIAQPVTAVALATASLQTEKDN
The gist of the method: as §1

The next assay addresses T4, ERG (Homo sapiens, UniProt P11308 1-479).
T4 sequence: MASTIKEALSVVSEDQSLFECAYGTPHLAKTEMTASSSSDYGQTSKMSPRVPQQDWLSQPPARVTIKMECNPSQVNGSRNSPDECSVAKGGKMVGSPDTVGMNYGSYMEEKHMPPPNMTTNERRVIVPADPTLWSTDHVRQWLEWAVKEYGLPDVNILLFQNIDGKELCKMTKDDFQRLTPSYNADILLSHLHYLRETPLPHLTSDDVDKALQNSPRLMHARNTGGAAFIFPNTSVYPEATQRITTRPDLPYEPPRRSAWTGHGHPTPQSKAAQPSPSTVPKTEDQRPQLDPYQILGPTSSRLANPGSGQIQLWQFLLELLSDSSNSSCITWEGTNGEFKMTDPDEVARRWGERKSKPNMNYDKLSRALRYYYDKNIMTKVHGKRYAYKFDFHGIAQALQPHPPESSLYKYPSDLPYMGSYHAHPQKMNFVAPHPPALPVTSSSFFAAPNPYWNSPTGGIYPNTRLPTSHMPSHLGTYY
In a few lines: as §1

In the next assay the target is ELF1 (Homo sapiens, UniProt P32519 1-619). In a few lines:
as §1

The target in the next assay is T5, EHF (Homo sapiens, UniProt Q9NZC4 1-300).
T5 sequence: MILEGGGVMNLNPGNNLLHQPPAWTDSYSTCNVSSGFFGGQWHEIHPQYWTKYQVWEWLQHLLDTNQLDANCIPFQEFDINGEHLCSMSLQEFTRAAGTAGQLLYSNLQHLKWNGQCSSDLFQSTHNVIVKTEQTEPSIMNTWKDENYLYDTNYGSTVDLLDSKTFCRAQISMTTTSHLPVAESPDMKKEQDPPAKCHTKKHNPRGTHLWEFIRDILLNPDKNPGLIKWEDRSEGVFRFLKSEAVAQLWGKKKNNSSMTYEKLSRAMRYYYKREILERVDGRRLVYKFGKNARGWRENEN
The gist of the method: as §1

The next assay addresses SPI1 (Homo sapiens, UniProt P17947 1-270). In a few lines:
as §1

The target in another assay is SPIB (Homo sapiens, UniProt Q01892 1-262). In a few lines: as §1
Chain of SPIB (Q01892 whole entry): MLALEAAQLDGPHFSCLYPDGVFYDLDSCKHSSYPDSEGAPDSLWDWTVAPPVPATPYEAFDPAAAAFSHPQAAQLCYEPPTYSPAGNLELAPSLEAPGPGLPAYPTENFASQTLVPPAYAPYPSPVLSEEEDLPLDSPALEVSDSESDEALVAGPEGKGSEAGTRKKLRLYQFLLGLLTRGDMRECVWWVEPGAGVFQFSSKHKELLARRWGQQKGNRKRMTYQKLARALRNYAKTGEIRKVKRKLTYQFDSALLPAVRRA
A further assay concerns the target T6, FEV (Homo sapiens, UniProt Q99581 1-238).
T6 sequence: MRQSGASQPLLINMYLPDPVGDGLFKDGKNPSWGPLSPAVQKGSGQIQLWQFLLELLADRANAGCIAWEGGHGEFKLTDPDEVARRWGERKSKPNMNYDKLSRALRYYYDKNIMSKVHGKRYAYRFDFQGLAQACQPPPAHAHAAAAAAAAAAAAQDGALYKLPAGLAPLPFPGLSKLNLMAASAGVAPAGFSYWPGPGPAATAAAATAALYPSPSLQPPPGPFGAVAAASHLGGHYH
In a few lines: as §1

The next assay addresses ETV5 (Homo sapiens, UniProt P41161 1-510). The gist of the method:
as §1

For a further assay, the target named is T7, SPIC (Homo sapiens, UniProt Q8N5J4 1-248).
T7 sequence: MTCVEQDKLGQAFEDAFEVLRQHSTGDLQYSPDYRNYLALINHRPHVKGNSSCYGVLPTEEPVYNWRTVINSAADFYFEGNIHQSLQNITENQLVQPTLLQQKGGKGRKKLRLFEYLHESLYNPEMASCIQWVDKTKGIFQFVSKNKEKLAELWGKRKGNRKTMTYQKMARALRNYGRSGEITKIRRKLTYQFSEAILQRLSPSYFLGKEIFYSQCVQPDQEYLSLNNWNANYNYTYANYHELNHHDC
The gist of the method:
as §1

The target of the next assay is ELF4 (Homo sapiens, UniProt Q99607 1-663). In a few lines:
as §1

For a further assay, the target named is ETV1 (Homo sapiens, UniProt P50549 1-477). The gist of the method:
as §1

A further assay addresses T8, ERF (Homo sapiens, UniProt P50548 1-548).
T8 sequence: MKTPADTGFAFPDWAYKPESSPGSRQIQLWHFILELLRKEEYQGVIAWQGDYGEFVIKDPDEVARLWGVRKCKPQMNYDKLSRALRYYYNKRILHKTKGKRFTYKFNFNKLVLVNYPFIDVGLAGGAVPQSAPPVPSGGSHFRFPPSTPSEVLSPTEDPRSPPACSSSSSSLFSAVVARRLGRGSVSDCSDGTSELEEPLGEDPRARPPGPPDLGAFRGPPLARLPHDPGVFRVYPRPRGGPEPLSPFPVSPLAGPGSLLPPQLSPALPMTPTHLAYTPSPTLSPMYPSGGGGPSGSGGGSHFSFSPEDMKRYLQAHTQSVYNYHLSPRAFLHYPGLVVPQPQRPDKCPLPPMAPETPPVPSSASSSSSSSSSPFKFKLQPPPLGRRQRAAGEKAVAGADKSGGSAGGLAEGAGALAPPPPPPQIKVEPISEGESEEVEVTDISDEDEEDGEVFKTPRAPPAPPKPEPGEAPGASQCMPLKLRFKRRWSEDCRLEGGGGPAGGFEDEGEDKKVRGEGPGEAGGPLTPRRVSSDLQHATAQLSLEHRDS
The gist of the method: as §1

The target in another assay is T9, ETV3L (Homo sapiens, UniProt Q6ZN32 1-361).
T9 sequence: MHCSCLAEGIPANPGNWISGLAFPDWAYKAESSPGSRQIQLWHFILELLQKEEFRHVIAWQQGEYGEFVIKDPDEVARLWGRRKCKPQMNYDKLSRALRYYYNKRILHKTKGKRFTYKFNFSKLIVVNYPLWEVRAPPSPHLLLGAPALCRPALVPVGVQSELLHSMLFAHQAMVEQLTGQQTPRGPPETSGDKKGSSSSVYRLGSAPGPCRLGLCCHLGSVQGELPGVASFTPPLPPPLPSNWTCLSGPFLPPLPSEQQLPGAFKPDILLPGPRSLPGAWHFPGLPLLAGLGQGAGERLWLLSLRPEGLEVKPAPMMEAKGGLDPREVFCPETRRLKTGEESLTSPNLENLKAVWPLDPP
The gist of the method: as §1

Another assay concerns the target T10, ETS2 (Homo sapiens, UniProt P15036 1-469).
T10 sequence: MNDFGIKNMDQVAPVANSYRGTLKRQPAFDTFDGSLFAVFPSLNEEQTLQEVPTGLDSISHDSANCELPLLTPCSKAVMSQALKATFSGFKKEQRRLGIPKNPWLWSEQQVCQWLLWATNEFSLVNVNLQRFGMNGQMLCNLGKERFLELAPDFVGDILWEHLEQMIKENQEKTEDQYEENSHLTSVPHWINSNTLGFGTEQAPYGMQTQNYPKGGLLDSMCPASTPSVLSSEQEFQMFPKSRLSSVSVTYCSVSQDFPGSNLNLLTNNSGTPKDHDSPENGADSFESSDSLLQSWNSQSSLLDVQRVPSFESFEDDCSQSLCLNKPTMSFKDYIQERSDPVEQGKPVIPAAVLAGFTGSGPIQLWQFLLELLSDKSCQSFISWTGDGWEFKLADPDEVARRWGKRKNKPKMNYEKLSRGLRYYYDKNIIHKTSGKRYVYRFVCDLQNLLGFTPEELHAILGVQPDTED
In a few lines: as §1

In another assay the target is T11, SPDEF (Homo sapiens, UniProt O95238 1-335).
T11 sequence: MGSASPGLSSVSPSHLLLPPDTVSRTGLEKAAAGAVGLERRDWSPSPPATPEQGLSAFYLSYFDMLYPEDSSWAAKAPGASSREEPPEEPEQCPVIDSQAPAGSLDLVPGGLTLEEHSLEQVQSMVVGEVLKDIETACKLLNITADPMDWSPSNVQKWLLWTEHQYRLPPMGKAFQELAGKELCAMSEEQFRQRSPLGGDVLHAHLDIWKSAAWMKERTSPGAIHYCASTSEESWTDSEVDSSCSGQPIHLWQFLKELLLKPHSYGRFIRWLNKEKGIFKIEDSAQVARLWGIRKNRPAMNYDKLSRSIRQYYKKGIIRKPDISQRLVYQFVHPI
In a few lines:
as §1

The next assay concerns the target T12, ELF5 (Homo sapiens, UniProt Q9UKW6-2 1-255).
T12 sequence: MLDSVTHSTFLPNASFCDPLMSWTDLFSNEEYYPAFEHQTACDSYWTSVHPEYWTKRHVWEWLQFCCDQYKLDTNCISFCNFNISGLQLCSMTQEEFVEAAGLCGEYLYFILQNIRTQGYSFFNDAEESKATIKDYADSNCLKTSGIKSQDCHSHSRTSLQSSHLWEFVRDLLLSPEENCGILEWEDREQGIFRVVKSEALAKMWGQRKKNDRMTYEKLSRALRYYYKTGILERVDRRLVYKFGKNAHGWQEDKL
In a few lines: as §1

For another assay, the target named is T13, ETV3 (Homo sapiens, UniProt P41162-2 1-143).
T13 sequence: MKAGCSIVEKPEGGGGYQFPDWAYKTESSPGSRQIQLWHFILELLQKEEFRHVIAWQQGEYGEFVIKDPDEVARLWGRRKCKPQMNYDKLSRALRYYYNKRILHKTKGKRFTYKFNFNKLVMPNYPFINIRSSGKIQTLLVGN
In a few lines:
as §1

The next assay addresses ETV6 (Homo sapiens, UniProt P41212 1-452). In a few lines:
as §1

Chain of ELF1 (P32519 whole entry): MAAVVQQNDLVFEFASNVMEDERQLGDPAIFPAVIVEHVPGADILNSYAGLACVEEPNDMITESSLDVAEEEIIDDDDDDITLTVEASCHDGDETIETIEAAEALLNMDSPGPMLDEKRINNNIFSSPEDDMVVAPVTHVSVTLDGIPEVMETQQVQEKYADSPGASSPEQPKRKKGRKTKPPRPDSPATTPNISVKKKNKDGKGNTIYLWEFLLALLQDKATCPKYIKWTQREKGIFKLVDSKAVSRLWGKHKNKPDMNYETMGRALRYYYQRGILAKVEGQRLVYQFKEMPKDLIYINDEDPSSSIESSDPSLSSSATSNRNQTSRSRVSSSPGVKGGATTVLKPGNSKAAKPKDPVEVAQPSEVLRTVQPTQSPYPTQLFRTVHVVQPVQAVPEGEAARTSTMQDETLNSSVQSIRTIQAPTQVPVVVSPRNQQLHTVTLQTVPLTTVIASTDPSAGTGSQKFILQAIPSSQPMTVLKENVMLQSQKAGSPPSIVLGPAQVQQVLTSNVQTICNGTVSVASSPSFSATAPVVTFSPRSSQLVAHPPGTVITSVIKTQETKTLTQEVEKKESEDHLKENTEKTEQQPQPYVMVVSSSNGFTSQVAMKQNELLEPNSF
Chain of ETV5 (P41161 whole entry): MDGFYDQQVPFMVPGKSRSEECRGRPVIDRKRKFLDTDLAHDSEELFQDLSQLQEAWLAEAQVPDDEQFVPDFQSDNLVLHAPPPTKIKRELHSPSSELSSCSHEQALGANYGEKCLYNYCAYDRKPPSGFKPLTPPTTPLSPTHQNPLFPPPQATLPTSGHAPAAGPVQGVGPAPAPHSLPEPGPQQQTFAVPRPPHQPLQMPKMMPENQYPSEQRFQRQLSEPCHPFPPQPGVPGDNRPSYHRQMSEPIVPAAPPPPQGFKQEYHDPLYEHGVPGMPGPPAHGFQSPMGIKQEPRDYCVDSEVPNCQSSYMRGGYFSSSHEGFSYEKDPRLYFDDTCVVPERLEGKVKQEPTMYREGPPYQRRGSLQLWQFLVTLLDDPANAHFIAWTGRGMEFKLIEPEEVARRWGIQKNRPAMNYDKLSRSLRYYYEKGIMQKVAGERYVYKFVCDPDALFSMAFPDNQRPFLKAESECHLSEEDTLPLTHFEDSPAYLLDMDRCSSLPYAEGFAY
Chain of ELF4 (Q99607 whole entry): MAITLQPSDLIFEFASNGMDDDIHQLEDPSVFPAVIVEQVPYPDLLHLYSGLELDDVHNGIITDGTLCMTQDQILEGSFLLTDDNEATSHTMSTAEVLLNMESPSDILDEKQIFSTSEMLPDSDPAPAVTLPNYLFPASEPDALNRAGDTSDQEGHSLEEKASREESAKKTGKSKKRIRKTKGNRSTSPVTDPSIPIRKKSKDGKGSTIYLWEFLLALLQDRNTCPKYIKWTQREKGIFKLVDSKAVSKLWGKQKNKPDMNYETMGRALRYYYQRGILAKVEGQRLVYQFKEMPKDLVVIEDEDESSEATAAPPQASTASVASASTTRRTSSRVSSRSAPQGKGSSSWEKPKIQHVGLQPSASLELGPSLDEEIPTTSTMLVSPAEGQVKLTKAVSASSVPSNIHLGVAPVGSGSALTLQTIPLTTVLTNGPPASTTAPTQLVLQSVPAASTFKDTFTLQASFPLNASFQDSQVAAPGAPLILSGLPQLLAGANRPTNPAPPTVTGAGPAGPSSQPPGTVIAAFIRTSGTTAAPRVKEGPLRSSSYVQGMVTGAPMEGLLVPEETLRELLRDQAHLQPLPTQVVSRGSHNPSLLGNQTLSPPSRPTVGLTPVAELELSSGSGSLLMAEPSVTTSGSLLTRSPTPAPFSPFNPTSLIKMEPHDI
Chain of ETV1 (P50549 whole entry): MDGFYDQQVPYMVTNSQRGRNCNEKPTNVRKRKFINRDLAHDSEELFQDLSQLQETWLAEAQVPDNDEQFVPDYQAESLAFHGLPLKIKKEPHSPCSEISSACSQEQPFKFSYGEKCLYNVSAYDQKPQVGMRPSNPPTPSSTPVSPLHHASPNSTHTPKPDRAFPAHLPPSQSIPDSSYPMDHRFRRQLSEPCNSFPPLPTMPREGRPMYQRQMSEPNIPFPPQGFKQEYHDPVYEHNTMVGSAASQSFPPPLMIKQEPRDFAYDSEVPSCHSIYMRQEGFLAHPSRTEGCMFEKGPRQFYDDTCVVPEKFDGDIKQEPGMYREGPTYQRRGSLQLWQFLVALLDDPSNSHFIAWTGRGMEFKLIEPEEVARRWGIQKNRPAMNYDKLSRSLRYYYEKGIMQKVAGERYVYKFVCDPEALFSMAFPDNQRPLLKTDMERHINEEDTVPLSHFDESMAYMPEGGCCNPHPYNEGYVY
Chain of ETV6 (P41212 whole entry): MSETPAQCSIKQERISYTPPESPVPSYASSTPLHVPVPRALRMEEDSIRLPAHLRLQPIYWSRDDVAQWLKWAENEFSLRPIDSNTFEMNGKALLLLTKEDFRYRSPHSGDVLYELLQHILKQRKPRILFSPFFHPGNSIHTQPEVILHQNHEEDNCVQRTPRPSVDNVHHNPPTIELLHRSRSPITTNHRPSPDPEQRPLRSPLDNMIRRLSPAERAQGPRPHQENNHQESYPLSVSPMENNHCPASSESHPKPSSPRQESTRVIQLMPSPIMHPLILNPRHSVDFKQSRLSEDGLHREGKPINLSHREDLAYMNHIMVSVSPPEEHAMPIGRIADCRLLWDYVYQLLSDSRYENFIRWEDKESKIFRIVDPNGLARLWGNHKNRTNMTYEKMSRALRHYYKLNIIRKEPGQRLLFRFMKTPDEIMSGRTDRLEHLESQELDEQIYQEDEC

In the case of CGTCGC, the binding signal was 1.31 fold enrichment (6-mer frequency, TF over GST control) with FLI1; 1.2 fold enrichment (6-mer frequency, TF over GST control) in the assay with ELK1; 1.24 fold enrichment (6-mer frequency, TF over GST control) with GABPA; 1.19 fold enrichment (6-mer frequency, TF over GST control) in the assay with ERG; 1.21 fold enrichment (6-mer frequency, TF over GST control) in the assay with ELF1; 1.14 fold enrichment (6-mer frequency, TF over GST control) in the assay with EHF. For the same sequence, the binding signal with SPI1 was 1.21 fold enrichment (6-mer frequency, TF over GST control); with SPIB, 1.25 fold enrichment (6-mer frequency, TF over GST control); with FEV, 1.14 fold enrichment (6-mer frequency, TF over GST control); with ETV5 it was 1.12 fold enrichment (6-mer frequency, TF over GST control); with SPIC it was 1.07 fold enrichment (6-mer frequency, TF over GST control); with ELF4, 1.06 fold enrichment (6-mer frequency, TF over GST control). The binding signal was 1.3 fold enrichment (6-mer frequency, TF over GST control) with ETV1; 1.3 fold enrichment (6-mer frequency, TF over GST control) with ERF; 1.13 fold enrichment (6-mer frequency, TF over GST control) in the assay with ETV3L; 1.14 fold enrichment (6-mer frequency, TF over GST control) with ETS2; 1.24 fold enrichment (6-mer frequency, TF over GST control) with SPDEF; 1.19 fold enrichment (6-mer frequency, TF over GST control) in the assay with ELF5. Also, the binding signal with ETV3 is 1.2 fold enrichment (6-mer frequency, TF over GST control); with ETV6, 1.2 fold enrichment (6-mer frequency, TF over GST control).
